# Assay outcomes (PubChem)
# BoNT-F LC inh: inhibitors of Botulinum neurotoxin F light chain protease; Multiplex microsphere protease cleavage assay, flow cytometry; AID 588497; 360,000 tested, 0.22% active; inhibition, % at 10 µM; in the data active means inhibition above about 35%, passing the limit was not always enough; inconclusive means no clear call, values can overlap the other calls; further: plate controls were buffer without enzyme for full effect and enzyme alone for no effect
# MazEF act: activators of E. coli MazEF toxin-antitoxin RNase; activation, % at 20 µM; FAM/BHQ RNA-DNA oligo cleavage fluorescence, 5 h; P0AE70; 350,000 tested, 0.32% active; in the data active means activation above about 50%
# Target sequence (P0AE70 whole entry, looked up): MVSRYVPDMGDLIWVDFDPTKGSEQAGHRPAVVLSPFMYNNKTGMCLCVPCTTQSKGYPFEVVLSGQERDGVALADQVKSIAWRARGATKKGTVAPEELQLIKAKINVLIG
# Anthrax LF prot: anthrax lethal factor protease inhibition. 360,000 tested, 0.12% active. multiplex microsphere protease cleavage assay, LF. inhibition, % at 10 µM. P15917; further: plate controls were buffer without enzyme for full effect and enzyme alone for no effect
# Autofluor counter: flagged as autofluorescent in microsphere protease counterscreen. compound autofluorescence counterscreen, microsphere flow cytometry; active compounds read high. fluorescence intensity (concentration not given with the values). 360,000 tested, 3.1% active. AID 624483; in the data active means fluorescence intensity above about 16000; inconclusive means no clear call, values can overlap the other calls
# BoNT-A LC inh2: BoNT A light chain protease inhibition | multiplex microsphere protease substrate cleavage, flow cytometry | inhibition, % at 10 µM | 360,000 tested, 0.17% active; further: plate controls were buffer without enzyme for full effect and enzyme alone for no effect
# * = called active by the depositor; ? = inconclusive; . = no result shown; ! = a repeat was not active. Hits are enriched below; roughly 3.6% of the tested compounds scored in any of these assays. Unless noted, no stated cut-off is given here; in the data, active means inhibition above about 30%; inconclusive means no clear call, values can overlap the other calls; inactive means below that.
SMILES,BoNT-F LC inh,MazEF act,Anthrax LF prot,Autofluor counter,BoNT-A LC inh2
Cc1ccc(SCc2cc(=O)[nH]c(Nc3nc(C)c4cccc(C)c4n3)n2)cc1,3,-158,-2,22617*,3
COc1cc(C2C(C#N)=C(N)Oc3cc(C)n(CCc4ccccc4)c(=O)c32)cc2c1OCO2 (stereo not given),-18,-5,1,2999,0
CCOC(=O)[C@]12CCCC=C1N(Cc1ccc3c(c1)OCO3)C(=O)[C@H](CC(=O)NCC13CC4CC(CC(C4)C1)C3)C2,-1,.,4,6072,0
CC1CCCCC1NC(=O)CN1CCC(NC(=O)C(C)(C)C)CC1 (stereo not given),3,1,1,3670,0
COc1ccccc1NC(=O)CSc1ncn(-c2ccccc2)n1,9,4,-5,20548*,?
Cc1cc(SCC(=O)N/N=C/c2cccnc2)nc2c(C)cccc12,-1,-31,-4,4328,0
Cn1c(=O)oc2cc(S(=O)(=O)NCCC(=O)NCCc3ccccc3)ccc21,0,-6,-2,20294*,-1
N#CCc1ccc(OC(=O)c2cnccc2C(F)(F)F)cc1,17,-5,9,3348,2
Cc1c(N=Cc2ccncc2)c(=O)n(-c2ccccc2)n1C,-38,5,1,5220,-1
N#CN1C2CCC1CC(O)(c1ccccc1)C2 (stereo not given),0,.,0,5390,0
CC1(C)CC(=O)C2=C(C1)OC(N)=C(C#N)C21C(=O)N2CCCc3cccc1c32 (stereo not given),1,2,-5,16191*,1
COCc1cc(C)nc(Sc2nc3c(c(=O)n(C)c(=O)n3C)n2C)c1C#N,-18,-20,10,4123,-3
C=CCn1c(N)c(C(=O)N2CCN(C)CC2)sc1=S,0,3,-7,22789*,2
O=C(COC(=O)Cc1ccc(S(=O)(=O)N2CCOCC2)s1)Nc1ccccc1Cl,0,-9,8,3631,1
NC(Cc1ccccc1)c1csc(NC(=O)c2cccc(OC(F)(F)F)c2)n1 (stereo not given),-15,.,2,3567,0
Fc1cccc(Cc2c(-c3ccco3)nc3c4ccccc4ccn23)c1,-6,.,0,6628,0
CN(C)C(CNC(=O)c1cccc(S(=O)(=O)N2CCN(c3ccc(F)cc3)CC2)c1)c1ccccc1 (stereo not given),11,6,4,4571,5
c1ccc(Nc2ccccc2Nc2ccccn2)nc1,-3,1,1,20926*,-1
CC(=NNC(=S)N1CCN(C2CCCCCC2)CC1)c1ccccn1,74*,4,92*,4342,82*
Cc1ccc(N2CS(=O)(=O)/C(=C/N(C)C)C2=O)cc1,2,8,0,21872*,3
CCOC(=O)CC(C#N)c1cn(C)c2ccccc12 (stereo not given),-11,6,-3,13969,2
O=C(Nc1ccc(OC(F)(F)F)cc1)c1cccc(-n2cnnn2)c1,4,-2,-2,5996,0
CC(=O)Nc1ccc(S(=O)(=O)c2c(N)n(CCN3CCOCC3)c3nc4ccccc4nc23)cc1,4,9,2,3539,2
COc1cc(NC2c3ncccc3C(=O)N2Cc2ccco2)cc(OC)c1 (stereo not given),-4,5,-9,20554*,0
O=C(Nc1cc(C(F)(F)F)ccc1-n1cncn1)c1ccc(Br)cc1,0,2,-1,24053*,0
SMILES,BoNT-F LC inh,MazEF act,Anthrax LF prot,Autofluor counter,BoNT-A LC inh2
CC(=O)Nc1ccc(NC(=O)[C@@H](NC(=O)N2C[C@H]3C[C@@H](C2)c2cccc(=O)n2C3)C(C)C)cc1,1,-2,2,5166,0
COC(=O)c1nn(-c2ccccc2)c(=O)cc1O,10,5,13,2699,2
CCCCNC(=O)c1ccc(CNc2c(N3CCC(C(=O)OCC)CC3)c(=O)c2=O)cc1,-4,10,-4,23374*!,0
COCCN(CCOC)C(=O)CC(=O)N(CCOC)CCOC,1,5,1,19259*,2
CSCC[C@H](NC(=O)OCc1ccccc1)C(=O)O,4,-1,-2,22450*,1
C[C@H]1CCC[C@H](O)CCCCCc2cc(O)cc(O)c2C(=O)O1,-9,11,0,6177,-1
CCOc1ccc(N(CCC#N)S(=O)(=O)c2ccc(OC)cc2)cc1,5,-5,-11,20566*,7
COCCn1c(=O)[nH]c(=O)c2c1nc(-c1ccc(-c3ccc(Cl)cc3[N+](=O)[O-])o1)n2Cc1ccccc1,-12,6,-1,2454,0
CCCCSc1cc(=O)n(-c2ccccc2)nc1C(=O)OCC,-4,2,0,23302*,-2
Cc1ccc2cc(C(c3nnnn3C3CCCC3)N(Cc3cccnc3)Cc3ccco3)c(=O)[nH]c2c1 (stereo not given),0,-5,-2,11893,1
CCOC(=O)[C@H]1[C@H]2COc3ccc(Br)cc3[C@@H]2N2C(=O)CN(Cc3ccc(F)cc3)C(=O)[C@@]12C,9,1,-1,4030,0
Cc1cc2c(c(=O)n1Cc1ccc3c(c1)OCO3)C(c1cccnc1)C(C#N)=C(N)O2 (stereo not given),-3,1,-3,20731*,-1
